Here are results for 97 compounds from PubChem BioAssay AID525 (The Scripps Research Institute Molecular Screening Center, 2006).

Each structure is given as a SMILES string. The whole screen tested about 65,000 compounds, of which about 360 (0.55%) were called active. What follows is part of a selection rich in actives, with near analogues and random picks from the rest. Values without a mark were called inactive.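 How the source made its calls: active means inhibition above the mean inhibition of all tested compounds plus 3 SD (cut at about 48% in these data); inactive means the rest.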

This experiment deals with Steroidogenic factor 1 (Homo sapiens) (UniProt Q13285). As to the kind of experiment: suppressors of SF-1 driven luciferase transcription – cell-based, CHO-K1, Gal4-SF-1 LBD, luciferase luminescence, primary screen (AID 525).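 Further: 0% = SF-1 transfected cells with DMSO and 100% = mock-transfected cells lacking SF-1.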 Conditions: CHO-K1 Gal4-SF-1 LBD luciferase reporter; at 10 µM; stronger effect = higher value.
Sequence of Steroidogenic factor 1 (Homo sapiens) (Q13285 whole entry, looked up, the tested form may be a part): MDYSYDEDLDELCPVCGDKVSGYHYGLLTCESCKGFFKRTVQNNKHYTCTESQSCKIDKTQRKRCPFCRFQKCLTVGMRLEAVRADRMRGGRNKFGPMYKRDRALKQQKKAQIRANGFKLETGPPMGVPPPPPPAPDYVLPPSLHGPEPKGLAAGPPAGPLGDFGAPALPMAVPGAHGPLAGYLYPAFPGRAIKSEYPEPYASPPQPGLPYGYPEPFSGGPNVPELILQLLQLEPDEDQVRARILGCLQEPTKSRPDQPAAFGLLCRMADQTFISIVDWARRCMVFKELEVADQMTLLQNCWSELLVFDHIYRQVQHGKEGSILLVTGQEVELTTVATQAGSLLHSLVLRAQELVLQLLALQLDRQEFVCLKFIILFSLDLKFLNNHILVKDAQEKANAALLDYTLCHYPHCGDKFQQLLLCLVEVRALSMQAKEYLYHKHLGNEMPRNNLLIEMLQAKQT
For `CC(C)C(=O)Nc1cccc(C(=O)Nc2ccc3c(c2)OCO3)c1`, the inhibition was -55%.
As to `CCCC(CCC(=O)OC)(C(=O)OCC)c1csc(N)n1` (configuration not stated), the inhibition is -13.3%.
As for `CC1CCCCN1S(=O)(=O)c1ccc(C(=O)Nc2nnc(-c3cccs3)o2)cc1` (configuration not stated), the figure is 49.4% (active).
For the compound `Cc1ccc(-n2c(SCC(=O)Nc3ccc4c(c3)OCO4)nnc2-c2ccoc2C)cc1`, the inhibition was 1%.
`C=CCN(c1ccc(C(N)=O)cc1)S(C)(=O)=O`: the inhibition was -14.5%.
Under `COc1cccc(N(CC(=O)NC2CCCC2)C(=O)Cn2nnc(-c3ccc(C)cc3)n2)c1` stands -13.3%; under `O=C(CSCc1cccs1)N1CCCC1`, -60.5%.
As for `O=C(NCCc1ccc(Cl)cc1)C1CC(=O)N(C2CCCCC2)C1` (configuration not stated), the figure is -13.3%.
As to `CCCCCCOC(=O)NCC(O)c1ccccc1` (configuration not stated), the inhibition is -52.5%.
Under `Cc1noc(COc2ccccc2OCC(O)CNC(C)(C)C)n1` (configuration not stated) stands 0.5%; under `O=C(Nc1ccccc1F)c1cc(S(=O)(=O)N2CCCCC2)cs1`, 4.9%.
As to `CC(Oc1ccc(Cl)cc1)C(=O)Nc1ncccn1` (configuration not stated), the inhibition was 16%.
Regarding `O=C(Cn1cnc2c(cnn2-c2ccccc2)c1=O)NCc1ccccc1`, the inhibition is -70.3%.
As for `CC(=O)OC(C(=O)NCCc1ccccc1)c1cccnc1` (configuration not stated), the figure is 4.1%; as for `N/C(=N\c1nc2ccccc2o1)NC(=O)C(Cc1ccccc1)N1C(=O)c2ccccc2C1=O` (configuration not stated), 0.7%; as for `CCOC(=O)C1=C(C)N=c2s/c(=C\C(=O)OC)c(=O)n2C1c1ccc(OC)cc1` (configuration not stated), -6.9%.
Take `Cc1cc(NC(=O)c2cc(-c3cccs3)on2)nn1Cc1ccc(Cl)cc1`: the inhibition was 2.7%.
In the case of `NC(=O)C1CC=CCC1C(=O)OCC(Cl)=C(Cl)Cl` (configuration not stated), the inhibition was 38.2%.
As for `COc1ccc(C2=NOC(C(=O)NCc3ccco3)C2)cc1OC` (configuration not stated), the figure is -23.3%; as for `OCCCNC(c1ccccc1)c1ccc(O)cc1` (configuration not stated), -6.6%; as for `CS(=O)(=O)c1ccc2nc(NC(=O)CN3CCCCCC3)sc2c1`, 3.7%.
As for `O=C(NCCCN1CCN(C2CCCCC2)CC1)Nc1ccccc1C(F)(F)F`, the figure is -13.5%.
Consider `Cc1csc(NC(=O)C2CCCN2C(=O)OCC(C)C)n1` (configuration not stated), for which the inhibition was 5.9%.
As for `Fc1ccc2[nH]c3c(N4CCSCC4)ncnc3c2c1`, the figure is 58.1% (active).
As to `CCn1c(CNc2ccc(OC)cc2)nnc1SCC(=O)c1ccc(OC)cc1`, the inhibition was 9.6%.
As for `COCCN(CC(=O)Nc1ccccc1C)S(=O)(=O)c1ccc(S(=O)(=O)N2CCCC2)cc1`, the figure is 0.4%; as for `C[N+]1(CCNC(=O)/C=N/O)CCCCC1`, 3.2%; as for `COc1cccc(OC)c1C(=O)Nc1nnc(C(C)C)s1`, 5.1%.
As for `CCOC(=O)N1CCN(CC(=O)Nc2cc(C)nn2-c2nc3ccccc3s2)CC1`, the inhibition is -0.5%.
As for `CCOc1ccccc1-n1c(SCC(=O)NCc2ccco2)nnc1-c1ccncc1`, the figure is 6.1%; as for `CC[C@]1(O)CC2CN(CCc3c([nH]c4ccccc34)[C@@](C(=O)OC)(c3cc4c(cc3OC)N(C=O)[C@H]3[C@@](O)(C(=O)OC)[C@H](OC(C)=O)[C@]5(CC)C=CCN6CC[C@]43[C@@H]65)C2)C1` (some centres not stated), 73.8% (active); as for `COc1ccc(OC)c(CNC(=O)C2CCCN(c3nc4ccccc4o3)C2)c1` (configuration not stated), 9.1%.
Under `O=C(CN1C(=O)COc2ccccc21)Nc1ccc(F)cc1` stands 8.5%.
As for `COc1ccc(C(CC(=O)O)NC(=O)Cc2ccccc2)cc1` (configuration not stated), the figure is 10.8%; as for `CC[C@]1(O)C[C@@H]2CN(CCc3c([nH]c4ccccc34)[C@@](C(=O)OC)(c3cc4c(cc3OC)N(C)[C@H]3[C@@](O)(C(=O)OC)[C@H](OC(C)=O)[C@]5(CC)C=CCN6CC[C@]43[C@@H]65)C2)C1`, 73.1% (active).
Consider `CCOc1cc(C(=S)N2CCOCC2)ccc1O`, for which the inhibition is 3.9%.
With `Cc1cccc(-c2noc(-c3ccc(F)cc3)n2)c1`, the inhibition is -77.6%.
With `Cc1cnc(NC(=O)CSc2nnc(-c3ccccc3)n2Cc2ccccc2)s1`, the inhibition was 13.7%.
As for `O=C(O)C1CCCN(S(=O)(=O)c2cccc3cccnc23)C1` (configuration not stated), the figure is -5.7%; as for `COc1cccc(CN2C(=O)CCC2(C)C(=O)NC2CCCCCC2)c1` (configuration not stated), -6.9%; as for `CCOC(=O)N1CCC(Nc2c(NCCN3CCN(c4cccc(Cl)c4)CC3)c(=O)c2=O)CC1`, -1.7%.
Under `CCOC(=O)c1ccc(-c2ccc(C(=O)Nc3cccnc3)o2)cc1` stands -51.3%; under `Cc1ccc(Cc2nc(-c3cccc(C)c3)no2)cc1`, -53.9%; under `Cc1ccc(C(=O)Nc2nnc(-c3cccs3)s2)cc1C`, -80.9%.
Under `Cc1nnc(SCC(=O)N(C(C)C)C(C)C)nc1C` stands 3.3%; under `CCOC(=O)CCC(=O)OCC(=O)NC(C)C1CC2CCC1C2` (configuration not stated), 0.5%; under `c1c2c(cc3sc(N4CCCCC4)nc13)OCCO2`, 71.4% (active).
As to `CC1CSc2nnc(CCc3ccccc3)n21` (configuration not stated), the inhibition is 3.6%.
As for `CC1CN(C2CCCCC2)c2nc3c(c(=O)n(C)c(=O)n3C)n2C1` (configuration not stated), the figure is -1.7%.
Consider `COc1ccc(N2CC(C)Cn3c2nc2c3c(=O)n(Cc3ccccc3F)c(=O)n2C)c(OC)c1` (configuration not stated), for which the inhibition was -2.3%.
As for `C=CCNC(=O)CCCOc1cccc(C)c1`, the figure is -11.2%; as for `COC(=O)c1sc(NC(=O)c2ccc(OC)cc2OC)nc1C`, 57.8% (active).
`CCc1nnc(NC(=O)c2cccs2)s1`: the inhibition was -50%.
As for `Cc1cc(NC(=O)CCC(=O)N(c2ccccc2)C(C(=O)NC2CCCC2)c2ccncc2)no1` (configuration not stated), the figure is -9.4%.
`CC(=O)c1cc(C#N)c(SCC(=O)C(C)(C)C)nc1C`: the inhibition was -57.1%.
Take `Cc1noc(/C=C/N(C)C)c1S(=O)(=O)N1CCCC(C(=O)NCc2ccco2)C1` (configuration not stated): the inhibition was 15%.
Under `Cc1cccc(NC(=O)c2ccc3ccccc3n2)n1` stands -98.6%; under `CCOc1ccccc1NC(=O)CCc1ccc(C)o1`, 14.7%.
Consider `O=C(COc1ccc(Cl)cc1)Nc1ccccc1CO`, for which the inhibition is -29%.
As for `CCN(c1ccccc1)S(=O)(=O)c1ccc(N)cc1`, the figure is -8.5%.
Under `O=C(c1cccs1)N1CCN(C(=O)N2CCOCC2)CC1` stands -0.9%.
Under `COc1ccc(CC(=O)Nc2ccc(-c3nnc(-c4ccccc4)o3)cc2)cc1` stands 59.5% (active); under `Cc1ccc(-c2nnc(SC(C)C#N)n2N)cc1` (configuration not stated), -9.5%.
For `Cn1c(=O)c2cn(-c3cccc4ccccc34)cc2n(C)c1=O`, the inhibition is -21.5%.
In the case of `COc1ccccc1NC(=O)CSc1nnc(Cc2cccn2C)n1-c1ccc(F)cc1`, the inhibition was 16.2%.
As for `CN(Cc1ccccc1)Cc1ccccc1F`, the figure is 9.2%; as for `CCCOc1ccccc1C(=O)NCCCC(=O)O`, -3.2%.
Regarding `COC(=O)N1CN(C(=O)OC)CN(C(=O)OC)C1`, the inhibition was -1.7%.
Under `Cn1nnc2cc(C(=O)NCCC3=CCCCC3)ccc21` stands -49.9%; under `CC(C)Cc1cc(C(=O)NCCc2ccccc2)no1`, -80.7%; under `c1ccc(CSc2nnc(-c3ccco3)n2Cc2ccccc2)cc1`, -76%.
As to `COC(=O)c1c(NC(=O)c2cccs2)sc2c1CCCC2`, the inhibition is -28.2%.
Under `Fc1cc(F)c2nc(N3CCOCC3)sc2c1` stands -52.6%; under `O=C(Nc1ccc(Cl)cc1)c1ccsn1`, -73.5%.
As for `COc1cc(Cl)c(C)cc1NC(=O)CSc1nnc(-c2cccnc2)n1Cc1ccco1`, the figure is -10.6%; as for `COc1ccc(CCNC(=O)CN2CCC(n3nnc4cc(F)ccc43)CC2)cc1OC`, -4.4%; as for `CCOC(=O)C1=C(C)NC(C)=C(C(=O)OCC)C1c1ccccn1`, 6.7%.
As for `CCOC(=O)[C@H]1CCC[C@@H](NS(=O)(=O)c2ccc(NC(C)=O)cc2)C1`, the figure is -18.3%.
Consider `O=C(Cn1cc2c(n1)CCCCC2)NCCN1CCOCC1`, for which the inhibition was 8.1%.
As for `COc1ccc2c(c1)CCc1c(C(=O)N3CCCC3)noc1-2`, the figure is -55.3%; as for `O=C(C1CCN(S(=O)(=O)c2cnc[nH]2)CC1)N1CCN(Cc2ccc3c(c2)OCO3)CC1`, 6.1%; as for `Cn1c(-c2ccco2)nc2cc3ccccc3cc21`, 54.3% (active).
As to `CN(C)c1ccc(CNC23CN4CN(CN(C4)C2)C3)cc1`, the inhibition was 14.1%.
Turning to `COC(=O)c1ccc(NCC(=O)c2ccccc2)cc1`, the inhibition is -68.7%.
Under `CCc1ccc2oc(-c3ccc(N)cc3)nc2c1` stands 50.8% (active); under `O=C(NCc1cn2ccsc2n1)Nc1ccc(Cl)cc1`, 1.7%; under `Cc1cc(C)c(NC(=O)CS(=O)CC(=O)Nc2cccnc2)c(C)c1` (configuration not stated), 2.2%.
As for `Nc1ccc(-c2nnc(-c3ccc(-c4ccccc4)cc3)o2)cc1`, the figure is -55.2%; as for `COC(=O)c1ccccc1NC(=O)C1CCN(S(=O)(=O)c2cc(OC)ccc2OC)CC1`, 4.4%.
Under `CCCCOc1ccc(-c2ncc(C(=O)OCC)c(N)n2)cc1` stands -49.8%.
Consider `N#CCCN1CCN(S(=O)(=O)c2ccc(S(=O)(=O)N3CCCC3)cc2)CC1`, for which the inhibition is 18%.
Regarding `CC1CCCN(Cc2nc3c(c(=O)n(C)c(=O)n3C)n2CC(=O)c2ccccc2)C1` (configuration not stated), the inhibition was -26.7%.
As for `COc1ccccc1-c1cc(C(=O)N2CCCCC2)no1`, the figure is -82.1%; as for `CCCCOc1ccc(-c2nnc(-c3ccco3)o2)cc1`, -23.7%; as for `O=S(=O)(Nc1ccc2nc(-c3ccco3)[nH]c2c1)c1ccccc1`, -53.5%.
As for `CC(=O)c1c(N2CCOCC2)nc(=S)n(-c2cc(C)ccc2C)c1C`, the figure is -0.4%; as for `O=C(Nc1ccc(Cl)cn1)c1cnn2cccnc12`, -63.8%.
